This passage reports Potency results from PubChem BioAssay AID602370 (National Center for Advancing Translational Sciences (NCATS), 2012).

The other results are listed elsewhere or left out. Inconclusive results are not listed. Calls of active or inactive are those of the source. Calls come from the whole dose curve; as a rule, active = well fitted inhibition curve with a large enough effect; inconclusive = small, poorly fitted or top-dose-only effect; inactive = no such curve, though single readings can be large or run the other way.

The experiment deals with 4'-phosphopantetheinyl transferase Sfp (Bacillus subtilis (strain 168)) (UniProt P39135). The experiment is described as follows: qHTS Assay for Inhibitors of Bacillus subtilis Sfp phosphopantetheinyl transferase (PPTase): SAR Round 2. The settings on record: purified Sfp enzyme, PPTase activity. The source says: The covalent attachment of a phosphopantetheinyl (4'-PP) arm to a variety of synthases and other proteins is a key posttranslational protein modification. The 4'-PP is installed on the proteins post-translationally from coenzyme A (CoA) on a conserved serine residue by action of phosphopantetheinyl transferase (PPTase) enzymes. Phosphopantetheinylation is essential for synthase activity, and removal of the PPTase gene precludes natural product synthesis in microorganisms, or in the case of fatty acid biosynthesis, renders the organism unviable. PPTase enzymes belong to a distinct structural superfamily. Within bacteria, these enzymes are grouped into two classes based upon primary structure, the AcpS-Type and Sfp-Type PPTases.
Sfp-type PPTases, corresponding to an activator of surfactin production in Bacillus subtilis, are responsible for modifying type I polyketide and nonribosomal peptide synthases of prokaryotes. Sfp-type PPTases are responsible for the activation of a variety of pathogen-associated virulence factors. Among these compounds are toxins such as mycolactone from Mycobacterium ulcerans, siderophores such as vibriobactin from Vibrio cholerae or mycobactin from Mycobacterium tuberculosis, as well as the mycolic acids which form the waxy cell wall of Mycobacteria. The biosyntheses of these natural products are considered attractive targets for drug design.
In search of small molecule Sfp-PPTase inhibitors, a fluorescence quenching assay was developed for detection of Bacillus subtilis Sfp-PPTase enzymatic activity in a miniaturized high-throughput format. The consensus ybbr acceptor peptide […] was N-terminally labeled with Black Hole Quencher-2 (BHQ-2) and used in combination with rhodamine-labeled coenzyme A as a co-substrate.
Inhibition of Sfp-PPTase was detected by recording the fluorescence intensity change over a 30-minute reaction period at a 525 nm excitation and 598 nm emission. Reagents were supplied by Michael Burkart and Timothy Foley, University of California at San Diego.
NIH Chemical Genomics Center [NCGC]
NIH Molecular Libraries Probe Centers Network [MLPCN]
Assay Submitter (PI): Michale Burkart, University of California, San Diego
Assay Buffer: 50 mM Hepes-Na pH 7.6, 10 mM MgCl2, 0.01% Nonidet P-40, and 0.01% BSA.
3 uL of Sfp-PPTase enzyme (final concentration 15 nM) and 1 uL of substrate mixture (final concentration for rhodamine-CoA and BHQ-2-YbbR 5 uM and 12.5 uM, respectively) dispensed in columns 1, 2, 5 - 48. Columns 1 and 2 used to generate neutral control (uninhibited reaction)
Three uL of reagents, consisting of buffer (in columns 3 and 4 as negative control) and Sfp-PPTase (in columns 1, 2, 5 - 48) were dispensed into 1,536-well Greiner black solid bottom plate. Compounds (23 nL) were transferred via Kalypsys pintool equipped with 1,536-pin array. The plate was incubated for 15 min at room temperature, followed by the addition of 1 uL substrate to start the reaction. The plate was then centrifuged at 1000 rpm for 15 seconds, and the fluorescence intensity recorded on a ViewLux High-throughput CCD imager (Perkin-Elmer) using standard BODIPY optics (525 nm excitation and 598 nm emission). The plate was then incubated for 30 minutes, and a second read on the ViewLux was performed. The fluorescence intensity difference over the 30-minute period was used to calculate the respective reaction rate for each well.
As to `Cc1cc(C)nc(NC(=S)N2CCN(c3ccc(Cl)cc3C(F)(F)F)CC2)c1`, the Potency was 580 nM (active).
To `Cc1cc(C)nc(NC(=S)N2CCN(c3cccc(C(F)(F)F)c3)CC2)c1` belongs 510 nM (active); to `Cc1cc(C)nc(NC(=S)N2CCN(c3cccc(C#N)c3)CC2)c1`, 1620 nM (active); to `COc1ccnc(NC(=S)N2CCN(c3ncc(C(F)(F)F)cc3Cl)CC2)c1`, 290 nM (active).
With `COc1cccc(NC(=S)N2CCN(c3ccccc3C(F)(F)F)CC2)n1` the figure was 3240 nM (active).
Take `Cc1cc(C)nc(NC(=S)N2CCN(c3ccc4nonc4c3)CC2)c1`: the Potency is 6460 nM (active).
With `Cc1cc(C)nc(NC(=S)N2CCN(c3ccc(Cl)cc3F)CC2)c1`, the Potency was 910 nM (active).
As for `Cc1ccc(N2CCN(C(=S)Nc3cc(C)ccn3)CC2)cc1`, the Potency is 5130 nM (active).
